Results as given in PubChem BioAssay AID1159580 (chemical genetic matrix, 2015).
Screen size: about 5,500 compounds; about 2,000 (36%) were called active. Roughly 18% stayed inconclusive and do not appear here. Rule as the data show it: active = normalized growth mostly below about 0.91 (no sharp cut-off); inconclusive = no clear call, values can overlap the other calls; inactive = mostly above about 0.92. Some of the results follow.

Assay: chemical genetic growth profiling, strain panel (AID 1159580);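 also: tested at 20 µM; growth read once vehicle control cultures reached saturation at 30 °C; 1 = growth at the plate median or of vehicle wells; lower values mean less growth of the strain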
Settings: growth OD
[1] = S. cerevisiae deletion strains, locus YAL013W, strain DEP1, hits give low values
[2] = S. cerevisiae deletion strains, locus YGR078C, strain PAC10, hits give low values
[3] = S. cerevisiae deletion strains, locus YMR263W, strain SAP30, hits give low values
[4] = S. cerevisiae deletion strains, locus YMR307W, strain GAS1, hits give low values
[5] = S. cerevisiae deletion strains, locus YNL153C, strain GIM3, hits give low values
[6] = S. cerevisiae deletion strains, locus YBR229C, strain ROT2, hits give low values
[7] = S. cerevisiae deletion strains, locus YDL101C, strain DUN1, hits give low values
[8] = S. cerevisiae deletion strains, locus YDL134C, strain PPH21, hits give low values
[9] = S. cerevisiae deletion strains, locus YDR150W, strain NUM1, hits give low values
[10] = S. cerevisiae deletion strains, locus YEL061C, strain CIN8, hits give low values
[11] = S. cerevisiae deletion strains, locus YHR030C, strain SLT2, hits give low values
[12] = S. cerevisiae deletion strains, locus YHR087W, strain rtc3, hits give low values
[13] = S. cerevisiae deletion strains, locus YJR043C, strain POL32, hits give low values
[14] = S. cerevisiae deletion strains, locus YJR075W, strain HOC1, hits give low values
[15] = S. cerevisiae deletion strains, locus YKL190W, strain CNB1, hits give low values
[16] = S. cerevisiae deletion strains, locus YLR039C, strain RIC1, hits give low values
[17] = S. cerevisiae deletion strains, locus YLR058C, strain SHM2 (second series), hits give low values
[18] = S. cerevisiae deletion strains, locus YLR085C, strain ARP6, hits give low values
[19] = S. cerevisiae deletion strains, locus YLR262C, strain YPT6, hits give low values
[20] = S. cerevisiae deletion strains, locus YML094W, strain GIM5, hits give low values
[21] = S. cerevisiae deletion strains, locus YMR219W, strain ESC1, hits give low values
[22] = S. cerevisiae deletion strains, locus YNL298W, strain CLA4 (second series), hits give low values
[23] = S. cerevisiae deletion strains, locus YNL322C, strain KRE1, hits give low values
[24] = S. cerevisiae deletion strains, locus YNR030W, strain Alg12, hits give low values
[25] = S. cerevisiae deletion strains, locus YPL055C, strain LGE1, hits give low values
[26] = S. cerevisiae deletion strains, locus YPL241C, strain CIN2, hits give low values
[27] = S. cerevisiae deletion strains, locus YPR135W, strain CTF4, hits give low values
[28] = S. cerevisiae strains, strain wild type, hits give low values
[29] = S. cerevisiae deletion strains, locus YHR079C, strain IRE1, hits give low values
[30] = S. cerevisiae deletion strains, locus YJL095W, strain BCK1, hits give low values
[31] = S. cerevisiae deletion strains, locus YJR066W, strain TOR1, hits give low values
[32] = S. cerevisiae deletion strains, locus YLR113W, strain HOG1, hits give low values
[33] = S. cerevisiae deletion strains, locus YNL183C, strain NPR1, hits give low values
[34] = S. cerevisiae deletion strains, locus YOR231W, strain MKK1, hits give low values
[35] = S. cerevisiae deletion strains, locus YPL256C, strain CLN2, hits give low values
[36] = S. cerevisiae deletion strains, locus YCL061C, strain MRC1, hits give low values
[37] = S. cerevisiae deletion strains, locus YOL006C, strain TOP1, hits give low values

Measured: normalized growth

Nc1nc(Cl)nc2c1ncn2[C@@H]1O[C@H](CO)[C@H](O)C1O (stereo not given in full)
inactive: [1] 1.01 | S. cerevisiae deletion strains, locus YAL040C, strain CLN3, hits give low values 1.02 | S. cerevisiae deletion strains, locus YER002W, strain NOP16, hits give low values 0.991 | [2] 1.01 | [3] 1.01 | [4] 1 | [5] 1.04 | S. cerevisiae deletion strains, locus YNL175C, strain NOP13, hits give low values 0.996 | S. cerevisiae deletion strains, locus YNL197C, strain WHI3, hits give low values 0.979 | S. cerevisiae deletion strains, locus YNL224C, strain SQS1, hits give low values 1 | S. cerevisiae deletion strains, locus YOR083W, strain WHI5 (second series), hits give low values 1.02

FC(F)(F)Oc1ccc(-c2noc(CSc3ccc(Br)cc3)n2)cc1
inactive: [1] 1.02 | [6] 1.01 | [7] 0.967 | [8] 0.999 | [9] 1 | [10] 0.974 | [2] 1 | [12] 1.01 | [13] 0.992 | [14] 0.978 | [15] 0.989 | [16] 1.05 | [17] 0.997 | [18] 0.905 | [19] 1 | [20] 0.99 | [21] 1 | [3] 0.997 | [4] 0.75 | [5] 1 | [22] 0.969 | [23] 0.996 | [24] 0.958 | [25] 1.04 | [26] 0.966 | [27] 1.1 | [28] 0.985
active: [11] 0.69

CC(=O)OCC1=C(C(=O)O)N2C(=O)[C@@H](N)C2SC1 (stereo not given in full)
inactive: [11] 1.06 | [29] 1.07 | [30] 1.07 | [31] 0.976 | [32] 1.05 | [33] 0.983 | [34] 1.07 | [35] 1.07

C[C@H]1CC2C3CCC4=CC(=O)C=C[C@]4(C)[C@@]3(F)[C@@H](O)C[C@]2(C)[C@@]1(O)C(=O)COP(=O)(O)O (stereo not given in full)
inactive: [11] 1.07 | [29] 1.08 | [30] 1.03 | [31] 0.971 | [32] 1.03 | [33] 0.983 | [34] 1.08 | [35] 1.09

O=C(O)COCC(=O)N1CCc2c([nH]c3ccccc23)C1C(F)(F)F (stereo not given)
inactive: [1] 1.01 | [6] 0.998 | [7] 1.02 | [8] 1.01 | [9] 0.949 | [10] 1.01 | [2] 1.03 | [11] 1.06 | [12] 1.01 | [13] 1.02 | [14] 1.06 | [15] 1.03 | [16] 1.03 | [17] 1.02 | [19] 0.998 | [20] 1.04 | [21] 1 | [3] 0.954 | [4] 1.24 | [5] 1.01 | [22] 1.05 | [23] 1.02 | [24] 1.06 | [25] 0.961 | [26] 1.07 | [27] 1.05 | [28] 1.02
active: [18] 1.33 [resistant]

COC(=O)[C@H]1[C@H]2C[C@H]3c4[nH]c5ccccc5c4CCN3C[C@H]2CC[C@@H]1O
inactive: [1] 0.998 | S. cerevisiae deletion strains, locus YBR021W, strain FUR4, hits give low values 1 | [6] 1.01 | S. cerevisiae deletion strains, locus YCL029C, strain bik1, hits give low values 1 | S. cerevisiae deletion strains, locus YDL035C, strain GPR1, hits give low values 1.01 | S. cerevisiae deletion strains, locus YDL074C, strain BRE1, hits give low values 1.02 | [7] 1.01 | [8] 1.01 | S. cerevisiae deletion strains, locus YDL185W, strain tfp1, hits give low values 1.01 | S. cerevisiae deletion strains, locus YDL192W, strain arf1, hits give low values 1 | S. cerevisiae deletion strains, locus YDR101C, strain arx1, hits give low values 1.01 | [9] 1.01 | S. cerevisiae deletion strains, locus YDR162C, strain NBP2, hits give low values 1.01 | S. cerevisiae deletion strains, locus YDR318W, strain mcm21, hits give low values 1 | S. cerevisiae deletion strains, locus YDR388W, hits give low values 1 | S. cerevisiae deletion strains, locus YDR502C, strain sam2, hits give low values 1.01 | [10] 1.01 | S. cerevisiae deletion strains, locus YER110C, hits give low values 1 | S. cerevisiae deletion strains, locus YER155C, strain BEM2, hits give low values 1.01 | S. cerevisiae deletion strains, locus YER167W, strain BCK2, hits give low values 1.01 | S. cerevisiae deletion strains, locus YGL078C, strain dbp3, hits give low values 1.01 | S. cerevisiae deletion strains, locus YGL086W, strain mad1, hits give low values 1.01 | S. cerevisiae deletion strains, locus YGL248W, strain PDE1, hits give low values 1.01 | S. cerevisiae deletion strains, locus YGR135W, strain pre9, hits give low values 0.988 | S. cerevisiae deletion strains, locus YGR229C, strain SMI1, hits give low values 1.01 | S. cerevisiae deletion strains, locus YGR252W, strain gcn5, hits give low values 0.977 | [11] 1.01 | S. cerevisiae deletion strains, locus YHR079C, strain IRE1 (second series), hits give low values 1 | S. cerevisiae deletion strains, locus YHR094C, strain hxt1, hits give low values 1 | S. cerevisiae deletion strains, locus YHR129C, strain ARP1, hits give low values 1.01 | S. cerevisiae deletion strains, locus YHR200W, strain rpn10, hits give low values 1.01 | S. cerevisiae deletion strains, locus YIL066C, strain RNR3, hits give low values 1.02 | S. cerevisiae deletion strains, locus YIL073C, strain SPO22, hits give low values 1 | S. cerevisiae deletion strains, locus YIL125W, strain kgd1, hits give low values 0.999 | S. cerevisiae deletion strains, locus YIR030C, strain dcg1, hits give low values 0.999 | [30] 1.02 | S. cerevisiae deletion strains, locus YJL134W, strain LCB3, hits give low values 1.01 | S. cerevisiae deletion strains, locus YJL168C, strain set2, hits give low values 0.998 | S. cerevisiae deletion strains, locus YJL187C, strain SWE1 (second series), hits give low values 1.03 | [13] 1.02 | S. cerevisiae deletion strains, locus YKL009W, strain mrt4, hits give low values 1 | S. cerevisiae deletion strains, locus YKL068W, hits give low values 0.993 | S. cerevisiae deletion strains, locus YKL085W, strain MDH1 (second series), hits give low values 1.01 | S. cerevisiae deletion strains, locus YKL085W, strain MDH1, hits give low values 1.01 | [15] 1.01 | S. cerevisiae deletion strains, locus YKR001C, strain vps1, hits give low values 1.02 | [16] 1.08 | S. cerevisiae deletion strains, locus YLR058C, strain SHM2, hits give low values 1.02 | S. cerevisiae deletion strains, locus YLR102C, strain apc9, hits give low values 1 | [19] 1.08 | S. cerevisiae deletion strains, locus YLR268W, strain sec22, hits give low values 1 | S. cerevisiae deletion strains, locus YLR330W, strain CHS5, hits give low values 1.01 | S. cerevisiae deletion strains, locus YLR342W, strain FKS1 (second series), hits give low values 0.984 | S. cerevisiae deletion strains, locus YLR371W, strain rom2, hits give low values 0.999 | S. cerevisiae deletion strains, locus YLR418C, strain cdc73, hits give low values 0.985 | S. cerevisiae deletion strains, locus YML016C, strain PPZ1, hits give low values 1.01 | S. cerevisiae deletion strains, locus YML032C, strain rad52, hits give low values 0.998 | S. cerevisiae deletion strains, locus YML124C, strain tub3, hits give low values 0.993 | S. cerevisiae deletion strains, locus YMR078C, strain ctf18, hits give low values 1.01 | S. cerevisiae deletion strains, locus YMR223W, strain ubp8, hits give low values 0.992 | [3] 1.01 | [4] 0.95 | S. cerevisiae deletion strains, locus YNL067W, strain RPL9B, hits give low values 1.02 | S. cerevisiae deletion strains, locus YNL233W, strain BNI4, hits give low values 1.02 | S. cerevisiae deletion strains, locus YNL250W, strain rad50, hits give low values 1.02 | S. cerevisiae deletion strains, locus YNL271C, strain bni1, hits give low values 1.01 | S. cerevisiae deletion strains, locus YNL298W, strain CLA4, hits give low values 0.988 | S. cerevisiae deletion strains, locus YNL307C, strain MCK1, hits give low values 1.01 | S. cerevisiae deletion strains, locus YNR052C, strain pop2, hits give low values 0.998 | S. cerevisiae deletion strains, locus YOL012C, strain htz1 0.805 | S. cerevisiae deletion strains, locus YOL147C, strain pex11, hits give low values 1.01 | S. cerevisiae deletion strains, locus YOR061W, strain CKA2, hits give low values 1.01 | S. cerevisiae deletion strains, locus YOR069W, strain VPS5, hits give low values 1.01 | S. cerevisiae deletion strains, locus YOR136W, strain idh2, hits give low values 0.998 | S. cerevisiae deletion strains, locus YOR144C, strain elg1, hits give low values 1 | S. cerevisiae deletion strains, locus YOR184W, strain ser1, hits give low values 1.01 | S. cerevisiae deletion strains, locus YOR316C, strain cot1, hits give low values 1.01 | [26] 1.01 | S. cerevisiae deletion strains, locus YPR119W, strain clb2, hits give low values 1 | S. cerevisiae deletion strains, locus YPR141C, strain kar3, hits give low values 0.992 | S. cerevisiae deletion strains, locus YPR163C, strain tif3, hits give low values 1.01 | S. cerevisiae deletion strains, locus YPR167C, strain met16, hits give low values 1 | S. cerevisiae deletion strains, strain wtn01, hits give low values 1.01

O=C(CSc1ccc(C(F)(F)F)cn1)N1CCc2c([nH]c3ccccc23)C1C(F)(F)F (stereo not given)
inactive: [1] 1 | [6] 0.995 | [36] 1.01 | [7] 1 | [9] 1.02 | [10] 0.959 | [2] 0.984 | [11] 1.01 | [12] 0.974 | S. cerevisiae deletion strains, locus YJL187C, strain SWE1, hits give low values 1.02 | [13] 1.01 | [14] 0.965 | [16] 0.999 | [17] 1.01 | [18] 1 | [19] 0.982 | [20] 0.997 | [21] 1.01 | [3] 1.01 | [4] 0.935 | [5] 0.998 | [22] 1.01 | [23] 0.991 | [24] 0.916 | [37] 1.08 | [25] 0.954 | [26] 0.936 | [27] 0.907

O=C(O)CSCC(=O)N1CCc2c([nH]c3ccccc23)C1C(F)(F)F (stereo not given)
inactive: [1] 1.01 | [6] 1.01 | [36] 1.04 | [7] 1.01 | [8] 1 | [9] 0.936 | [10] 0.997 | [2] 1.05 | [11] 1.16 | [12] 1 | [13] 1.02 | [14] 1.03 | [15] 1 | [16] 1.04 | [17] 1.02 | [18] 1.09 | [19] 1.01 | [20] 1 | [21] 1.02 | [3] 1.02 | [4] 1.1 | S. cerevisiae deletion strains, locus YNL128W, strain TEP1, hits give low values 0.987 | [5] 1.01 | [22] 1.05 | [23] 1.02 | [24] 1.02 | [37] 1.11 | [25] 0.991 | [27] 1.06 | [28] 0.993
active: [26] 1.22 [resistant]
